Here are results for 39 sequences from the supplement of paper PMC6555819.

The subject of the first assay is PPARa:RXRa (NR concentration 270 nM, RXRa partner concentration 90 nM). Briefly: PBM binding z-score (relative to random genomic background probes); higher = stronger binding; sequences stand for … in GC…GCGATTGACAGCGTAGAATGAAGG
The method in brief: (§1)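 Binding z-scores were set against random background probes. The data came from custom Agilent 4×180K protein-binding microarrays carrying double-stranded probes with 34-nt variable regions, incubated 1 h with ligand-free nuclear receptor dimers. Partner-specific antibodies detected binding, and scanned fluorescence was regression-normalized.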
CCAGACAGGTGAGAAGGGAACTCAGCCTCGATTA: the PBM binding z-score is -0.0624.
The same measure, in the same setting: in the case of TAGACTAGGTCATTGGGCCAGTATAGTACGCATC it was 3.89.
On the same count and under the same terms, in the case of GCGACTGGCGCAAAGCAGGTTACCATAAGGTTGG it was -0.182; in that of CATACTGGGCCAAAGGTCATTGATTCCAATGCTC, 6.71.
Still for that read-out and setting: in the case of CCTAATGGGCCAAAAAGGTCATTGATGCCGATAA it was 4.59.
CCTAGTTGGTCAGGAGGTCACACCCCGGATATGA gave a PBM binding z-score of 3.98.
On the same count and under the same terms, in the case of ACAGACAGGTGAGTGAACGTAACTCAGCTGGACG it was -0.0939.
TGAATGAGGTTCAAGATCAGGGAACGTGGCGTCG: the PBM binding z-score stood at 1.76.
CCGACTGGGGGAAGGTTACCATAACGCACAGCCA: the PBM binding z-score amounted to 1.71.
As to TAGCCTAGGTCAGATCGCGCCAGTATACGCTATA, the PBM binding z-score worked out at 1.63.
In turn, CGAACGAGGCCATGAGTTGATAGCAAATGCCGAT displayed a PBM binding z-score of 0.273.
TCTTGTAGATCAACAGAGGTTAAGAAAGTGCGCT had a PBM binding z-score of 2.09.
For GCTCGGAGGACAAGGTCAGAGCCTTGTCCGTAGA, the PBM binding z-score turned out to be 2.91.
Same read-out and setting: in the case of ATCGAAAGGTCGTGAGGTGAGTATGCAGAAAGGC it was 5.19.
For CCTGCTAGGTCATGATCAGCTAATCTACAGTATG, the PBM binding z-score was 3.31.
For CCTCGGAGGACAACAGGTGGTCAGAGCTGCCAGA, the PBM binding z-score is -0.623.
In turn, CCGAGTAGGTCATGGGGCATTCAGGCAACGGTGA came in with a PBM binding z-score of 4.92.
Same read-out and setting: in the case of CGTCAAAGTTCAAGGTAACGTACCAGAAAGCAGC it was 4.79.
On to CGAACTAGGTCACTGACAGGACAGTGAATAGTAA, for which the PBM binding z-score worked out at 4.7.
The same measure, in the same setting: the value for CCTACTGGGCCACGAAAGGTCATTGCTTCAGTGA was 4.62; that for CAAACTAGATCACCGGAAGGTCAAAGTCCGCATG was 3.85; that for CCTAGTTGGTCAATGTCACACACGCTATAGGTAC was 0.77.
As for CCTACTGGGCCATCACGTCATTGATATCAACGTT, the PBM binding z-score is 0.509.
Same read-out and setting: the value for GCGACTGGGGCAAAGCAGGTTACCATAAGGTTGG was 1.15; that for TCTGCTAGGTCAACGATGGTCAGCTACTCTGCTA was 3.3; that for ACAAGCAGGCCAAGGGTCACTCAAGATTAGTCCG was 4.58.
On the same count and under the same terms, the value for CCTAGCAGGCCAAGGTCACTCAAGCATTTCGCTT was 3.34.
The same measure, in the same setting: the value for TCTCGGAGGACACGAAGGTCAGACCTTTCCAGAG was 2.19; that for GTACCAAGGTGAATAGGTCGTTAATGAGTAGGCG was 2.18; that for TCTATTAGTTGATGGGCAACCGACGAGTCCGTTT was -0.00429.
On to CGAACTAGGGCATCCAGGACAGTGAATACATTGA, for which the PBM binding z-score came out at 2.12.
Still for that read-out and setting: in the case of TTACCTAGGTGAAGGTCGTTGATCCCTCTGTAGA it was 2.32; in that of CGGACTGGGGCAAGGTTACCATAACGCACAGCCA, 2.67; in that of ACTATTAGTTGACTTAGGGCAACCGTTACGACGC, 0.372.
On the same count and under the same terms, in the case of CCGACTGGGGCTAAGGTTACCATACTCAGTACGA it was 2.71; in that of AGAACGAGGGCATGCTGAGTTGATAGCAGAGTAG, 1.12.
The same measure, in the same setting: the value for ATATGTAGGTTATCGGTTCATTCAGTTTGCGCAT was 3.91; that for TCATATAGGTAAACAGTTGAAAGTCCGTAAGTTA was 1.76.
The sequence CAAACTACGTCACCGGAAGGTCAAAGTCCGCATG gave a PBM binding z-score of 3.5.

The test system of the next assay is PPARg:RXRa (NR concentration 180 nM, RXRa partner concentration 90 nM). The description is as above. The essentials: as §1
The sequence CCAGACAGGTGAGAAGGGAACTCAGCCTCGATTA came in with a PBM binding z-score of 0.318.
The same measure, in the same setting: the value for TAGACTAGGTCATTGGGCCAGTATAGTACGCATC was 5.62.
Still for that read-out and setting: in the case of GCGACTGGCGCAAAGCAGGTTACCATAAGGTTGG it was 0.258; in that of CATACTGGGCCAAAGGTCATTGATTCCAATGCTC, 11.9; in that of CCTAATGGGCCAAAAAGGTCATTGATGCCGATAA, 2.58.
Regarding CCTAGTTGGTCAGGAGGTCACACCCCGGATATGA, the PBM binding z-score stood at 2.86.
ACAGACAGGTGAGTGAACGTAACTCAGCTGGACG displayed a PBM binding z-score of 0.744.
Same read-out and setting: the value for TGAATGAGGTTCAAGATCAGGGAACGTGGCGTCG was 0.831; that for CCGACTGGGGGAAGGTTACCATAACGCACAGCCA was 1.63; that for TAGCCTAGGTCAGATCGCGCCAGTATACGCTATA was 0.856.
In turn, CGAACGAGGCCATGAGTTGATAGCAAATGCCGAT came in with a PBM binding z-score of 0.728.
The same measure, in the same setting: in the case of TCTTGTAGATCAACAGAGGTTAAGAAAGTGCGCT it was 0.162.
The same measure, in the same setting: the value for GCTCGGAGGACAAGGTCAGAGCCTTGTCCGTAGA was 0.887.
In the case of ATCGAAAGGTCGTGAGGTGAGTATGCAGAAAGGC, the PBM binding z-score was 3.67.
On the same count and under the same terms, the value for CCTGCTAGGTCATGATCAGCTAATCTACAGTATG was 2.28; that for CCTCGGAGGACAACAGGTGGTCAGAGCTGCCAGA was -0.311.
Same read-out and setting: in the case of CCGAGTAGGTCATGGGGCATTCAGGCAACGGTGA it was 8.14.
Same read-out and setting: in the case of CGTCAAAGTTCAAGGTAACGTACCAGAAAGCAGC it was 4.38; in that of CGAACTAGGTCACTGACAGGACAGTGAATAGTAA, 7.95.
CCTACTGGGCCACGAAAGGTCATTGCTTCAGTGA yielded a PBM binding z-score of 4.49.
The same measure, in the same setting: the value for CAAACTAGATCACCGGAAGGTCAAAGTCCGCATG was 2.04; that for CCTAGTTGGTCAATGTCACACACGCTATAGGTAC was 1.17; that for CCTACTGGGCCATCACGTCATTGATATCAACGTT was 0.963.
Regarding GCGACTGGGGCAAAGCAGGTTACCATAAGGTTGG, the PBM binding z-score stood at 1.19.
The sequence TCTGCTAGGTCAACGATGGTCAGCTACTCTGCTA had a PBM binding z-score of 2.4.
The sequence ACAAGCAGGCCAAGGGTCACTCAAGATTAGTCCG had a PBM binding z-score of 8.28.
Still for that read-out and setting: in the case of CCTAGCAGGCCAAGGTCACTCAAGCATTTCGCTT it was 1.14; in that of TCTCGGAGGACACGAAGGTCAGACCTTTCCAGAG, 0.782; in that of GTACCAAGGTGAATAGGTCGTTAATGAGTAGGCG, 1.38.
TCTATTAGTTGATGGGCAACCGACGAGTCCGTTT registered a PBM binding z-score of 0.0134.
On the same count and under the same terms, the value for CGAACTAGGGCATCCAGGACAGTGAATACATTGA was 3.28; that for TTACCTAGGTGAAGGTCGTTGATCCCTCTGTAGA was 1.4.
On the same count and under the same terms, the value for CGGACTGGGGCAAGGTTACCATAACGCACAGCCA was 4.88.
The same measure, in the same setting: in the case of ACTATTAGTTGACTTAGGGCAACCGTTACGACGC it was 0.776; in that of CCGACTGGGGCTAAGGTTACCATACTCAGTACGA, 5.47.
As for AGAACGAGGGCATGCTGAGTTGATAGCAGAGTAG, the PBM binding z-score amounted to 0.939.
As for ATATGTAGGTTATCGGTTCATTCAGTTTGCGCAT, the PBM binding z-score is 5.47.
The same measure, in the same setting: the value for TCATATAGGTAAACAGTTGAAAGTCCGTAAGTTA was 1.53; that for CAAACTACGTCACCGGAAGGTCAAAGTCCGCATG was 1.14.
